# Compound activity: PubChem BioAssay, National Center for Advancing Translational Sciences (NCATS)
# Rows were chosen to be rich in hits. Some 18% of all compounds tested hit in one or more screens of this group.
# IL1B secr inh: inflammasome signaling inhibition, IL-1 beta readout; THP-1 LPS/ATP IL-1B secretion, AlphaLISA, 16 h; stronger effect = lower value; activity change, % at 57.5 µM; hit rate 4.7% among 360,000; in the data active means activity change below about -50%; inconclusive means mostly about -30% to -49%; further: on the % scale 0 is the no-effect control and ±100 the full control effect
#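 THP-1 cells pretreated 1 hr with compounds (up to 57.5 uM final), then stimulated with LPS (250 ng/mL final) plus ATP (1.25 mM final); secreted IL-1B measured by AlphaLISA after 16 hr, decreased signal indicating inhibition.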
# HepG2 tox: HepG2 cytotoxicity, counter-screen for TGF-b inhibitors; HepG2 CAGA-GFP viability, ATP luminescence, 18 h; Potency, µM (top dose mostly 46.1 µM), for the others: top-dose activity change, negative = cytotoxicity, usual class: cytotoxic; hit rate 0.76% among 410,000; AID 588856; further: potency means the concentration at half of the fitted maximal effect
#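 HepG2 CAGA-GFP cells (1000/well, DMEM with 1% FBS) received compound, then TGF-beta at 500 pg/mL final, and were incubated 18 hours at 37 degrees C. Viability was read by CellTiter-Glo luminescence. Media-only wells were set as complete cell-killing and DMSO as no toxicity.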
# TDP1 block: blocks human tyrosyl-DNA phosphodiesterase 1; Q9NUW8; recombinant TDP1, AlphaScreen DNA substrate cleavage; Potency, µM (top dose mostly 130 µM), without a hit: at the top dose activity change, negative = inhibition, actives largely listed as inhibitors; hit rate 0.28% among 350,000; AID 485290; further: potency means the concentration at half of the fitted maximal effect; on the % scale 0 is the no-effect control and ±100 the full control effect; nearly all actives have a fitted effect of over 40% in size
# Target sequence (Q9NUW8 whole entry, looked up): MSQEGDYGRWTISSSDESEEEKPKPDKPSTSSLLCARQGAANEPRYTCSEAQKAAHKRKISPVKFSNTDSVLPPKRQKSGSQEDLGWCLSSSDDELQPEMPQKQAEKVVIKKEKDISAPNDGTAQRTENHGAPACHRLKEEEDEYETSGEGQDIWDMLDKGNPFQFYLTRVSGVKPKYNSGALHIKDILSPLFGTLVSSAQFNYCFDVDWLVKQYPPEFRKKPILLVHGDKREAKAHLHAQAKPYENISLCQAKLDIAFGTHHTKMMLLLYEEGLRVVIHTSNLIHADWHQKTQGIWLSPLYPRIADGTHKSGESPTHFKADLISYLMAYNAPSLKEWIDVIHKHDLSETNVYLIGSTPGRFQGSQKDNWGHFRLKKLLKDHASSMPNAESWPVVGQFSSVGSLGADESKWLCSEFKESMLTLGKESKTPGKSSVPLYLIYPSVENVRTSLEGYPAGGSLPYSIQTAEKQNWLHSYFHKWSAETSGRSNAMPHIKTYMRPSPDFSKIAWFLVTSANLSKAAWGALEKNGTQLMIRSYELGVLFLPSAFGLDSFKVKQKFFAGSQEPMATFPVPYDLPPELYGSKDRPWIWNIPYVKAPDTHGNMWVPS
#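 Compounds were preincubated with Tdp1 (1 nM final) for 15 min at room temperature before substrate (15 nM final) started a 5 min reaction; beads (10 ug/ml final) were then added for 10 min before AlphaScreen detection.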
# TGFb SMAD3 inh: TGF-b pathway inhibition. HepG2 CAGA-GFP TGF-b/SMAD3 reporter, GFP fluorescence, 18 h; TGF-beta stimulated, 500 pg/mL final. hit rate 1.2% among 410,000. AID 588855. Potency, µM (series often up to 46.1 µM), for the others: top-dose activity, negative = inhibition, usual class: inhibitors; further: potency means the concentration at half of the fitted maximal effect; on the % scale 0 is the no-effect control and ±100 the full control effect; nearly all actives have a fitted effect of over 65% in size
#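 Read-out: total well GFP (ex488/em500-530) summed from mean per-cell fluorescence. Cells: HEPG2 CAGA-GFP, 1% FBS DMEM, 18 h at 37 degrees C with 500 pg/mL final TGF-beta. Unstimulated wells served as the full-inhibition control; stimulated DMSO wells = 0%.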
# TDP1 cell noCPT: qHTS for Inhibitors of human tyrosyl-DNA phosphodiesterase 1 (TDP1): qHTS in cells in absence of CPT. DT40 Tdp1-/- hTDP1 cells, no CPT, ATP luminescence, 48 h. Potency, µM (series often up to 46.2 µM), for inactives: at the highest dose activity change, negative = growth inhibition, usual class: inhibitors. hit rate 15% among 420,000. AID 686978, 2013; further: potency means the concentration at half of the fitted maximal effect; on the % scale 0 is the no-effect control and ±100 the full control effect; nearly all actives have a fitted effect of over 55% in size
#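 A cellular qHTS used chicken DT40 cells lacking endogenous Tdp1 but carrying stably transfected human TDP1. Compounds were applied without camptothecin, and cell growth kinetics were judged by ATP-dependent luminescence after ≥48 hr.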
# DT40 TDP1 CPT: DT40-hTDP1 cell growth loss with CPT; chicken DT40 Tdp1-/-;hTDP1 cells + 20 nM CPT, ATP luminescence, 48 h; Potency, µM (titrated, usually from 46.2 µM), for inactives: top-dose activity change, negative = growth inhibition, most hits filed as inhibitors; hit rate 12% among 420,000; further: potency means the concentration at half of the fitted maximal effect; on the % scale 0 is the no-effect control and ±100 the full control effect; nearly all actives have a fitted effect of over 55% in size
#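 Chicken DT40 Tdp1-/- cells stably complemented with human TDP1 were seeded at 400 cells/well in medium containing 20 nM camptothecin, exposed to pin-transferred compounds, and grown at 37 °C for at least 48 hr. Viability was read as ATP luminescence.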
# * = called active by the depositor; ? = inconclusive; nt = no result shown; [ ] = remark or other dose. Unless noted, the call rests on the fitted dose curve; in most records, active means well fitted curve in the direction sought with a large enough effect; inconclusive means small, poorly fitted or top-dose-only effect, or another doubt; inactive means no such curve, though single readings can be large; an effect the other way counts as inactive or inconclusive.
SMILES,IL1B secr inh,HepG2 tox,TDP1 block,TGFb SMAD3 inh,TDP1 cell noCPT,DT40 TDP1 CPT
O=C1CC/C=C\C[C@@H](CC(=O)N(CCO)Cc2ccccc2)C(=O)NCCO1,-5,0%,-2%,1%,-11%,-8%
NNC(=O)c1ccc([N+](=O)[O-])c(CS(=O)(=O)c2ccc(Cl)cc2)c1,-6,-5%,4%,-1%,?,-12%
Cc1ccc(NC(=S)NNC(=O)CSc2nc3ccccc3c(=O)n2-c2ccc(C)cc2)cc1,11,1%,11%,-13%,16µM*,-29%
NS(=O)(=O)c1cccc(NC(=O)CSc2nnc(NC3CC3)s2)c1,24,4%,nt,7%,-29%,-5%
O=C(NCc1cccnc1)C1CCN(S(=O)(=O)c2cc(Cl)ccc2Cl)CC1,37,-16%,1%,-5%,?,7.3µM*
O=C(NCC[C@H]1CC[C@@H](NC(=O)C2CCOCC2)[C@@H](CO)O1)Nc1ccc(Cl)cc1,5,nt,nt,nt,-2%,9%
S=C1NC[C@H](Cc2ccccc2)N1CCCCC1CCCCC1,-1,-46%,3%,?,26µM*,?
Cc1ccccc1-c1nn(-c2ccc(F)cc2F)cc1CNCCN(C)C,?,-17%,5%,4%,-25%,-13%
O=C(Nc1ccc(N2CCN(C(=O)c3ccco3)CC2)cc1)c1ccc([N+](=O)[O-])cc1Cl,-5,0%,5%,-7%,21µM*,?
CN(C)c1cccc(C(=O)N2CCCC(CCC(=O)N3CCN(c4ccccn4)CC3)C2)c1 (configuration not stated),-10,-4%,9%,-9%,?,?
CC(=O)N1CCCc2cc(S(=O)(=O)NCc3ccc(C)cc3)ccc21,9,1%,2%,4%,13µM*,?
O=C(Cn1cnc([N+](=O)[O-])n1)N/N=C/c1cc(Cl)ccc1O,169,-30%,9%,-8%,7.3µM*,4.6µM*
Cn1c(=O)c2c(ncn2Cc2ccc(Cl)c(Cl)c2)n(C)c1=O,-13,-6%,0%,22%,12µM*,23µM*
Brc1ccc(OCc2nnnn2-c2ccccc2)cc1,-69*,-25%,3%,2%,?,0%
CC(Oc1ccc2c3c(c(=O)oc2c1)CCCC3)C(=O)NCc1cccnc1 (configuration not stated),-10,-8%,4%,-4%,?,-21%
Oc1cccc2ccc[n+](CC(O)CBr)c12 (configuration not stated),nt,-6%,nt,2%,-9%,-2%
COc1ccc(CC(=O)Nc2ccc(OC(C)=O)cc2C(=O)O)cc1,-2,1.1µM*,nt,0%,9%,-5%
CCc1ccc(S(=O)(=O)Nc2cccc(-c3ccc(N4CCOCC4)nn3)c2)cc1,nt,-32%,7%,-24%,?,8.2µM*
O=C(CCC1CCCN(C(=O)CC2=CCCCC2)C1)N1CCN(c2ccccn2)CC1 (configuration not stated),0,-9%,2%,-7%,16µM*,?
CC(C)CNS(=O)(=O)c1ccccc1C(=O)N1CCCCC1,-3,-6%,4%,5%,-6%,-17%
Nc1nc(-c2ccc(F)cc2)cs1,-4,-3%,-1%,-20%,-14%,-6%
O=C(CSc1ccc2ccccc2n1)c1ccccc1,37,-1%,nt,15%,?,0%
O=C1OC(Nc2nc(-c3ccc(F)cc3)cs2)c2ccccc21 (configuration not stated),-92*,-40%,nt,11µM*,23µM*,15µM*
CC(C)CCNC(=O)c1ccc(OC2CCN(S(=O)(=O)N(C)C)CC2)cc1,26,0%,5%,-8%,?,?
Cc1nc(CN2CCN(C(=O)CC3(c4ccccc4Cl)CC(=O)N(C)C3=O)CC2)cs1 (configuration not stated),nt,nt,nt,nt,-10%,10%
SMILES,IL1B secr inh,HepG2 tox,TDP1 block,TGFb SMAD3 inh,TDP1 cell noCPT,DT40 TDP1 CPT
COc1cc(Cl)c(C)cc1NC(=O)COC(=O)C1CC1C (configuration not stated),15,4%,-6%,-7%,9%,0%
CC(C)=Cc1c(O)nc2ccccn2c1=O,4,12%,-3%,?,13%,6%
COc1ccc(C2(C(=O)Nc3ccc(OC)cc3OC)CCCC2)cc1,19,-21%,1%,-17%,23µM*,13µM*
CN(C(=O)CSc1nc2ncccc2o1)c1ccc(F)cc1,nt,-18%,6%,-12%,-22%,3%
COCCCn1c(SCc2nnc(-c3ccc(OC)c(OC)c3)o2)nc2ccccc2c1=O,?,4%,5%,21%,23µM*,?
CCCCC(=O)Nc1nc(-c2ccc(S(=O)(=O)N3CCOCC3)cc2)cs1,-6,-15%,2%,?,18µM*,?
O=C(Nc1ccc2nc(SCC(=O)N3CCOCC3)sc2c1)c1cccc(Cl)c1,nt,-75%,-1%,0%,18µM*,15µM*
Cc1ccccc1OCCCCc1c(C)n[nH]c1C,-17,-38%,6%,-20%,18µM*,?
CCCC(=O)NCCc1nc2ccccc2n1Cc1c(F)cccc1Cl,nt,-9%,6%,-28%,15µM*,21µM*
CN(C)c1ccc(/C=C2\C(=O)Nc3ccccc32)cc1,nt,-27%,23%[56.1 µM],0%,16µM*,16µM*
O=[N+]([O-])c1ccc(Oc2ccc(Oc3ccc(C(F)(F)F)cn3)cc2)nc1,?,-40%,0%,?,26µM*,?
COc1ccc(-c2c(C#N)c(N)n(N)c(=O)c2C#N)cc1Cl,-13,0%,6%,-16%,?,8%
Cc1ccc(NC(=O)CSCC(=O)N(C)CC(=O)Nc2ccccc2C(F)(F)F)cc1,19,6%,4%,9%,-2%,13%
O=C(/C=C/c1ccc(OC(F)F)cc1)OCC(=O)N1CCN(C(=O)c2ccco2)CC1,-2,-1%,-3%,-1%,?,?
CCc1ccc(CNC(=O)c2cc3c(s2)-c2ccccc2OC3)cc1,nt,-29%,nt,-8%,nt,nt
CC(=O)Nc1ccc(-c2ccnc3c2CC(C(=O)Nc2ccc(C(C)C)cc2)O3)cc1 (configuration not stated),-23,13%,nt,?,?,?
